Records with an inconclusive call do not appear. A number with no mark means an inactive call. Activity calls are given as the source filed them. Calls come from the whole dose curve; as a rule, active = well fitted inhibition curve with a large enough effect; inconclusive = small, poorly fitted or top-dose-only effect; inactive = flat fitted curve, though single readings scatter.
What was measured:
P94_40 = experiment: qHTS profiling for inhibitors of Plasmodium falciparum proliferation (AID 504749); conditions: P. falciparum in erythrocytes, SYBR Green DNA, 72 h; series mostly up to 28.7 µM
In short: (§1)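 P. falciparum-infected erythrocytes (0.3% parasitemia, 2.5% hematocrit final) were exposed to compounds for 72 h at 37 C in 5% CO2, then lysed with SYBR Green buffer overnight at room temperature; parasite DNA fluorescence was normalized to artemisinin and DMSO controls.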

PAD = experiment: as above; conditions: P. falciparum in erythrocytes, SYBR Green DNA, 72 h; series mostly up to 28.7 µM
In short: as §1

PC15 = experiment: as above; conditions: P. falciparum in erythrocytes, SYBR Green DNA, 72 h; series mostly up to 28.7 µM
In short: as §1

PC26 = experiment: as above; conditions: P. falciparum in erythrocytes, SYBR Green DNA, 72 h; series mostly up to 28.7 µM
In short: as §1

PC49 = experiment: as above; conditions: P. falciparum in erythrocytes, SYBR Green DNA, 72 h; series mostly up to 28.7 µM
In short: as §1

SC27B = experiment: as above; conditions: P. falciparum in erythrocytes, SYBR Green DNA, 72 h; series mostly up to 28.7 µM
In short: as §1

TAB109 = experiment: as above; conditions: P. falciparum in erythrocytes, SYBR Green DNA, 72 h; series mostly up to 28.7 µM
In short: as §1

TAB113 = experiment: as above; conditions: P. falciparum in erythrocytes, SYBR Green DNA, 72 h; series mostly up to 28.7 µM
In short: as §1

TAB165 = experiment: as above; conditions: P. falciparum in erythrocytes, SYBR Green DNA, 72 h; series mostly up to 28.7 µM
In short: as §1

W2 = experiment: as above; conditions: P. falciparum in erythrocytes, SYBR Green DNA, 72 h; series mostly up to 28.7 µM
In short: as §1

HaCat [1] = experiment: Cytotoxic Profiling of Annotated Libraries Using Quantitative High-Throughput Screening (AID 1296008); conditions: Five cell lines viability, CellTiter-Glo ATP luminescence, 48-72 h; max response: hits give low values; for max response: % is set by controls: 0 for no effect and ±100 for the full control effect
In short: (§2)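 Compounds were pin-transferred onto cells and incubated 48 or 72 hr at 37 degree Celsius, 95% humidity. CellTiter-Glo was added, plates sat 10 min at room temperature, then ATP-coupled luminescence was imaged as the viability read-out.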

NIH3T3 = experiment: as above; conditions: Five cell lines viability, CellTiter-Glo ATP luminescence, 48-72 h; max response: hits give low values
In short: as §2

HACAT [2] = experiment: qHTS assay to identify novel small-molecules to repurpose for Merkel cell carcinoma treatment (AID 1296009); conditions: MCC and control cell lines, CellTiter-Glo viability, 72 h; at 44.8 µM (top of the series) unless noted
In short: (§3)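 Cells exposed to NPC (8-point) and MIPE (11-point) compound dilutions for 72 hr at 37 degree celsius; viability read by CellTiter-Glo luminescence, normalized to no-cell and DMSO in-plate controls.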

MCC-13 = experiment: as above; conditions: MCC and control cell lines, CellTiter-Glo viability, 72 h; series mostly up to 46 µM
In short: as §3

MCC-26 = experiment: as above; conditions: MCC and control cell lines, CellTiter-Glo viability, 72 h; series mostly up to 46 µM
In short: as §3

MKL-1 = experiment: as above; conditions: MCC and control cell lines, CellTiter-Glo viability, 72 h; series mostly up to 46 µM
In short: as §3

KB-3-1 = experiment: Cytotoxic Profiling of Annotated Libraries Using Quantitative High-Throughput Screening (AID 1296008); conditions: Five cell lines viability, CellTiter-Glo ATP luminescence, 48-72 h; max response: hits give low values; for max response: % is set by controls: 0 for no effect and ±100 for the full control effect
In short: as §2

HEK293T = experiment: qHTS assay to identify novel small-molecules to repurpose for Merkel cell carcinoma treatment (AID 1296009); conditions: MCC and control cell lines, CellTiter-Glo viability, 72 h; at 44.8 µM (top of the series) unless noted
In short: as §3

HEK293 = experiment: Cytotoxic Profiling of Annotated Libraries Using Quantitative High-Throughput Screening (AID 1296008); conditions: Five cell lines viability, CellTiter-Glo ATP luminescence, 48-72 h; max response: hits give low values; for max response: % is set by controls: 0 for no effect and ±100 for the full control effect
In short: as §2
Note: nearly all actives have a fitted effect of over 60% in size.
Potency is the fitted concentration of half-maximal effect.

Question: `CCNC(=O)N1CCN(CCCC(c2ccc(F)cc2)c2ccc(F)cc2)CC1` was tested. Which Potency (P94_40) did it give?
Answer: The Potency was 2.82 µM (active).

Question: And the Potency (PAD)?
Answer: Its Potency is 3.55 µM (active).

Question: And the Potency (PC15)?
Answer: Its Potency is 3.55 µM (active).

Question: And the Potency (PC26)?
Answer: Its Potency is 4.78 µM (active).

Question: And the Potency (PC49)?
Answer: Its Potency is 0.891 µM (active).

Question: And the Potency (SC27B)?
Answer: The Potency was 2 µM (active).

Question: What about the Potency (TAB109) of the same compound?
Answer: The Potency was 2.24 µM (active).

Question: What about the Potency (TAB113) of the same compound?
Answer: Its Potency is 2.24 µM (active).

Question: What about the Potency (TAB165) of the same compound?
Answer: The Potency was 2 µM (active).

Question: What about the Potency (W2) of the same compound?
Answer: Its Potency is 0.953 µM (active).

Question: What about the outcome (HaCat [1]) of the same compound?
Answer: Its outcome is “inactive”.

Question: And the max response (NIH3T3)?
Answer: The max response was -3.38%.

Question: And the outcome (HACAT [2])?
Answer: The outcome was “inactive”.

Question: What about the Potency (MCC-13) of the same compound?
Answer: The Potency was “inactive”.

Question: What about the Potency (MCC-26) of the same compound?
Answer: Its Potency is “inactive”.

Question: And the Potency (MKL-1)?
Answer: The Potency was “inactive”.

Question: How did the Potency (PAD) turn out when `CN(C)CC[C@@H](c1ccc(Br)cc1)c1ccccn1` was run?
Answer: The Potency was “inactive”.

Question: What about the Potency (SC27B) of the same compound?
Answer: Its Potency is “inactive”.

Question: What about the Potency (W2) of the same compound?
Answer: The Potency was 0.849 µM (active).

Question: What about the outcome (HACAT [2]) of the same compound?
Answer: The outcome was “inactive”.

Question: And the Potency (MCC-13)?
Answer: Its Potency is “inactive”.

Question: What about the Potency (MCC-26) of the same compound?
Answer: The Potency was “inactive”.

Question: And the Potency (MKL-1)?
Answer: Its Potency is “inactive”.

Question: `CCc1cccc(N(C)C(N)=Nc2cccc3ccccc23)c1` was tested. Which Potency (PAD) did it give?
Answer: The Potency was 4.47 µM (active).

Question: And the Potency (PC15)?
Answer: The Potency was 5.01 µM (active).

Question: And the Potency (PC26)?
Answer: The Potency was 4.26 µM (active).

Question: And the Potency (W2)?
Answer: The Potency was 0.757 µM (active).

Question: And the max response (HaCat [1])?
Answer: Its max response is -4.04%.

Question: What about the max response (KB-3-1) of the same compound?
Answer: Its max response is -7.55%.

Question: What about the max response (NIH3T3) of the same compound?
Answer: The max response was -9.35%.

Question: What about the Potency (MCC-26) of the same compound?
Answer: The Potency was “inactive”.

Question: What about the Potency (MKL-1) of the same compound?
Answer: Its Potency is “inactive”.

Question: Which results are given for `COCC(=O)O[C@]1(CCN(C)CCCc2nc3ccccc3[nH]2)CCc2cc(F)ccc2[C@@H]1C(C)C`?
Answer: Potency (P94_40): 2.82 µM (active); Potency (PAD): 3.55 µM (active); Potency (PC15): 4.47 µM (active); Potency (PC26): 3.38 µM (active); Potency (PC49): 1.12 µM (active); Potency (SC27B): 1.78 µM (active); Potency (TAB109): 2.24 µM (active); Potency (TAB113): 2 µM (active); Potency (TAB165): 2 µM (active); Potency (W2): 0.12 µM (active)

Question: What does the source list for `COCCc1ccc(OCC(O)CNC(C)C)cc1` (centres undefined)?
Answer: outcome (HACAT [2]): inactive; outcome (HEK293T): inactive; Potency (MCC-13): inactive; Potency (MCC-26): inactive; Potency (MKL-1): inactive

Question: For `COc1ccc([C@@H]2Sc3ccccc3N(CCN(C)C)C(=O)[C@@H]2OC(C)=O)cc1`, which Potency (P94_40) is on record?
Answer: Its Potency is “inactive”.

Question: What about the Potency (PAD) of the same compound?
Answer: Its Potency is “inactive”.

Question: And the Potency (PC15)?
Answer: Its Potency is “inactive”.

Question: What about the Potency (PC26) of the same compound?
Answer: The Potency was “inactive”.

Question: What about the Potency (PC49) of the same compound?
Answer: The Potency was “inactive”.

Question: And the Potency (SC27B)?
Answer: The Potency was “inactive”.

Question: What about the Potency (TAB109) of the same compound?
Answer: Its Potency is “inactive”.

Question: And the Potency (TAB113)?
Answer: The Potency was “inactive”.

Question: What about the Potency (TAB165) of the same compound?
Answer: Its Potency is “inactive”.

Question: What does the source list for `CCN(CC)CCOCCOC(=O)C1(c2ccccc2)CCCC1`?
Answer: Potency (P94_40): 7.08 µM (active); Potency (PAD): 8.91 µM (active); Potency (PC15): 11.2 µM (active); Potency (PC26): 12 µM (active); Potency (PC49): 7.08 µM (active); Potency (SC27B): 12.6 µM (active); Potency (TAB109): 6.31 µM (active); Potency (TAB113): 11.2 µM (active); Potency (TAB165): 8.91 µM (active); Potency (W2): 0.953 µM (active); outcome (HACAT [2]): inactive; Potency (MCC-13): inactive; Potency (MCC-26): inactive; Potency (MKL-1): inactive

Question: What does the source list for `CNCCCN1c2ccccc2CCc2ccccc21`?
Answer: outcome (HaCat [1]): inactive; max response (KB-3-1): -3.48%; outcome (HACAT [2]): inactive; Potency (MCC-13): inactive; Potency (MCC-26): inactive

Question: Which results are given for `CC(C)COCC(CN(Cc1ccccc1)c1ccccc1)N1CCCC1` (centres undefined)?
Answer: Potency (PAD): inactive; Potency (PC49): inactive; Potency (SC27B): inactive; Potency (TAB109): inactive; Potency (TAB113): inactive; Potency (HEK293): 18.8 µM (active); Potency (NIH3T3): 26.6 µM (active)

Question: How did the Potency (P94_40) turn out when `COc1cc2c(cc1OC)-c1cc(=Nc3c(C)cc(C)cc3C)n(C)c(=O)n1CC2` was run?
Answer: The Potency was 3.98 µM (active).

Question: And the Potency (PAD)?
Answer: Its Potency is 3.16 µM (active).

Question: What about the Potency (PC15) of the same compound?
Answer: The Potency was 10 µM (active).

Question: What about the Potency (PC26) of the same compound?
Answer: The Potency was 6.01 µM (active).

Question: And the Potency (PC49)?
Answer: The Potency was 3.55 µM (active).

Question: And the Potency (SC27B)?
Answer: Its Potency is 2.82 µM (active).

Question: What about the Potency (TAB109) of the same compound?
Answer: The Potency was 4.47 µM (active).

Question: And the Potency (TAB113)?
Answer: The Potency was 3.16 µM (active).

Question: What about the Potency (TAB165) of the same compound?
Answer: Its Potency is 2.51 µM (active).

Question: What about the Potency (W2) of the same compound?
Answer: Its Potency is 1.9 µM (active).

Question: And the outcome (HaCat [1])?
Answer: Its outcome is “inactive”.

Question: And the outcome (HACAT [2])?
Answer: The outcome was “inactive”.

Question: Which results are given for `CN(C)CCCN1c2ccccc2Sc2ccc(C(F)(F)F)cc21`?
Answer: Potency (PC49): 8.91 µM (active); Potency (TAB165): 12.6 µM (active); Potency (W2): 6.75 µM (active); Potency (MCC-26): inactive

Question: What does the source list for `CCCCNC(=O)NS(=O)(=O)c1ccc(C)cc1`?
Answer: Potency (P94_40): inactive; Potency (PAD): inactive; Potency (PC15): inactive; Potency (PC26): inactive; Potency (PC49): inactive; Potency (SC27B): inactive; Potency (TAB109): inactive; Potency (TAB113): inactive; Potency (TAB165): inactive; Potency (W2): inactive; outcome (HEK293T): inactive; Potency (MCC-13): inactive; Potency (MCC-26): inactive; Potency (MKL-1): inactive

Question: How did the Potency (P94_40) turn out when `COC(=O)C1=C(C)NC(C)=C(C(=O)OC(C)(C)CN(C)CCC(c2ccccc2)c2ccccc2)C1c1cccc([N+](=O)[O-])c1` (centres undefined) was run?
Answer: Its Potency is 2.51 µM (active).

Question: And the Potency (PAD)?
Answer: Its Potency is 2.51 µM (active).

Question: And the Potency (PC15)?
Answer: The Potency was 6.31 µM (active).

Question: And the Potency (PC26)?
Answer: The Potency was 1.51 µM (active).

Question: What about the Potency (SC27B) of the same compound?
Answer: The Potency was 2.24 µM (active).

Question: And the Potency (TAB109)?
Answer: Its Potency is 3.16 µM (active).

Question: What about the Potency (TAB113) of the same compound?
Answer: The Potency was 2.51 µM (active).

Question: What about the Potency (TAB165) of the same compound?
Answer: Its Potency is 2.24 µM (active).

Question: What about the Potency (W2) of the same compound?
Answer: The Potency was 1.2 µM (active).

Question: And the Potency (HEK293)?
Answer: The Potency was 10.6 µM (active).

Question: What about the Potency (MCC-26) of the same compound?
Answer: The Potency was “inactive”.

Question: And the Potency (MKL-1)?
Answer: The Potency was 23.7 µM (active).

From PubChem BioAssay (NCATS)
